The list is not random: actives were taken first. Their share in the collection is about 3.5%.
TEAD-YAP block = TEAD-YAP interaction inhibition, primary screen, TEAD-YAP interaction inhibitor project, luminescence, HEK-TIYL cells. TEAD-Gal4/YAP UAS-luciferase luminescence. hit rate 1.4% among 640,000. AID 1259422, 2018. inhibition, % at 9.12 µM; in the data active = inhibition above about 32%
MITF primary = MITF inhibitors, primary screen, biochemical, AlphaScreen, human; Microphthalmia-associated transcription factor (Homo sapiens), O75030; AlphaScreen MITF homodimerization, bead proximity signal; inhibition, % at 2.6 µM; hit rate 0.91% among 650,000; AID 1259374, 2018; in the data active = inhibition above about 50%
Target sequence (O75030 whole entry, looked up): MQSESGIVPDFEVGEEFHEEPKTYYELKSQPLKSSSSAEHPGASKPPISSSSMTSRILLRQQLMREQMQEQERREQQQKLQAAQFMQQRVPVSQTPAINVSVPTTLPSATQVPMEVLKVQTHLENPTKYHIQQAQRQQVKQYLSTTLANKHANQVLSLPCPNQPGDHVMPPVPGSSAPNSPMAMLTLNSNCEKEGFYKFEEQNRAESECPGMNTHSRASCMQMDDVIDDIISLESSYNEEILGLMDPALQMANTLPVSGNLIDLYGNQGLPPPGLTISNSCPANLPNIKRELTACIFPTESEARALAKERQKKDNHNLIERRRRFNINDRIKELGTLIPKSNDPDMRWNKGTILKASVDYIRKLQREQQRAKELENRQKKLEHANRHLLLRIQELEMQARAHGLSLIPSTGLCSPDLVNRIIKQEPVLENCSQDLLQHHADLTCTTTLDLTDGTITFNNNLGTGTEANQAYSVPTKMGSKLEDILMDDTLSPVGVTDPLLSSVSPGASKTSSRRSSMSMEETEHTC
FBW7 activator = FBW7 E3 ligase activators, primary screen, biochemical, AlphaScreen, human | F-box/WD repeat-containing protein 7 (Homo sapiens), Q969H0 | AlphaScreen FBW7–phospho-cyclin E peptide binding, activator screen | normalized activity (activation), % at 26.1 µM | hit rate 0.13% among 650,000; in the data active = normalized activity above about 1.9%;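 also: purified mutant Fbw7 with reduced substrate affinity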
GPR151 ag = activators of human GPR151, primary screen, cell-based, PathHunter beta-arrestin, luminescence; G-protein coupled receptor 151 (Homo sapiens), Q8TDV0; PathHunter beta-arrestin GPR151 cells; activation, % at 11.2 µM; hit rate 1% among 650,000; AID 1508602, 2020; in the data active = activation above about 4.9%
Of the large screens only hits and unclear results are named; the others gave an inactive call.

COc1cc(C(=O)Nc2ncc(Cc3cccc(Cl)c3)s2)cc(OC)c1OC	TEAD-YAP block 54
COc1cccc(C(=O)N(CCCN2C(=O)c3cccc4cccc(c34)C2=O)c2ccccc2)c1	none
O=C(/C=C/c1ccccc1[N+](=O)[O-])Nc1ccc(-c2nnc3n2CCCCC3)cc1	none
COC1=C(O)C(=O)c2c(cc3oc(C(C)=O)c(O)c3c2O)C1=O	MITF primary 76
COC1CC(NC(=O)c2cnc(N3CCN(c4ncccn4)CC3)c3ccccc23)CC(OC)C1OC (centres undefined)	TEAD-YAP block 72.4
COc1ccc(-n2ncc3c(Nc4ccc(F)cc4)ncnc32)cc1	none
CN(C)c1ccc2nc3ccc(=[N+](C)C)cc-3sc2c1	FBW7 activator 19
O=C(Nc1nc2ccccc2s1)c1ccc(Cl)cc1Cl	TEAD-YAP block 81.3
O=[N+]([O-])c1ccc(Br)c2ccncc12	TEAD-YAP block 62
COc1ccc(-c2cnc(SCCNC(=O)CCCc3ccccc3)[nH]2)cc1	none
COc1cc2nc(-c3ccc(N(C)C)cc3)n(C)c2cc1OC	none
COc1ccc(Nc2nc(C)c3ccccc3n2)cc1	none
CCN1/C(=C/c2ccc3ccc(C)cc3[n+]2CC)Sc2cc(OC)ccc21	TEAD-YAP block 87
COc1ccc(NC(=O)COc2ccc(S(=O)(=O)NC(C)C)cc2)cc1OC	none
CC1(C)c2ccccc2N2CC(=O)NC21/C=C/c1ccccc1 (centres undefined)	none
CCOC(=O)c1ccc(NC(=O)c2sc(N)c(C(=O)OCC)c2C)cc1	TEAD-YAP block 61.1
COc1ccc(CCNc2nc(Nc3nccc4ccccc34)nc3c2ncn3C2CCCCC2)cc1	TEAD-YAP block 33
CCOc1cc(CN2CCN(Cc3cccc(Cl)c3)CC2)ccc1OC	none
CCc1nccn1S(=O)(=O)c1ccc(Cl)c(C)c1Cl	none
COc1ccc(-c2cc(NCCc3ccc(O)cc3)ncn2)cn1	none
COc1cccc(C(=O)/C=C/Nc2ccc(N(C)C)cc2)c1	none
Cc1cccc(-n2c(O)c(C=Nc3cc(C(=O)O)ccc3C)c(=O)[nH]c2=O)c1	none
CCN(CC)S(=O)(=O)c1ccc(Cl)c(C(=O)Nc2sc3c(c2C#N)CCC3)c1	TEAD-YAP block 34
Cn1ccc(-c2ccccc2Nc2ccnc(Nc3ccc(N4CCOCC4)cc3)c2)n1	TEAD-YAP block 46.9
Cc1ccn2cc(-c3cccc(NC(=O)c4ccccc4)c3)nc2c1	none
O=C(Nc1ccc(O)cc1)c1scc2c1CCCC2	TEAD-YAP block 68
CCOC(=O)CCc1c(C)nc2cc(-c3cccc(Cl)c3)[nH]n2c1=O	none
CCN(CC)C(=O)N1C2CCC1CC(O)(c1nccn1C)C2 (centres undefined)	none
COc1ccc(-c2nc(Nc3ccc(N4CCOCC4)cc3)c3[nH]cnc3n2)cc1	TEAD-YAP block 64
CCN(CC)c1nc2ccccc2n(CC(=O)N2C(C)CCCC2C)c1=O (centres undefined)	none
COc1ccccc1-n1cc(CN2CCN3C(=O)[C@H](CO)NC(=O)[C@H]3C2)cn1	none
Cc1cnc(Nc2ccc(N3CCOCC3)cc2)nc1Nc1ccccc1	TEAD-YAP block 63.4
Cc1ccc(S(=O)(=O)Nc2ccc(Cl)c3cccnc23)cc1	TEAD-YAP block 58
CC(C)Oc1ccccc1/C=C1/SC(N2CCOCC2)=NC1=O	TEAD-YAP block 45
COc1ccc(-c2cc(-c3ccccc3)c(C#N)c(S(C)=O)n2)cc1 (centres undefined)	TEAD-YAP block 53.1
c1cn(-c2ccc(Nc3ncc4ccc(-c5cn[nH]c5)cc4n3)cc2)cn1	TEAD-YAP block 96
CCCCn1c(O)c(/C=C2\C=Nc3ccccc32)c(=O)[nH]c1=S	none
c1cn(-c2ccc(Nc3nccc(-c4cncc(N5CCOCC5)c4)n3)cc2)cn1	TEAD-YAP block 78
CC(C)C(=O)OCC(=O)Nc1ncc(C(F)(F)F)cc1Cl	none
CC(C)c1ccc(NC(=O)C2C3C=CC4(O3)C2C(=O)N(CC2CCCO2)C4C(=O)NC2CCCCC2C)cc1 (centres undefined)	none
COc1cc(S(=O)(=O)N2CCc3ccccc32)c(OC)cc1Cl	TEAD-YAP block 45.3
Cc1ccc(S(=O)(=O)Nc2cc(C(=O)N3CCOCC3)ccc2N2CCCCC2)cc1	none
CCc1ccc2nc3sc(C(N)=O)c(N)c3cc2c1	TEAD-YAP block 92
FC(F)(F)c1cccc(CNc2nc(NCc3cccnc3)nc3c2ncn3-c2ccsc2)c1	TEAD-YAP block 55.9
O=C(c1ccco1)N1CCN(C(c2ccccc2F)c2nnnn2Cc2ccccc2)CC1 (centres undefined)	none
Cc1ncn(-c2ccc(Nc3ncc4cccc(-c5cccnc5)c4n3)cc2)n1	TEAD-YAP block 46
Cc1[nH]n2c(=O)cc(C(C)(C)C)nc2c1-c1cccs1	TEAD-YAP block 50
CCCCN(CCCC)S(=O)(=O)c1cc2c(cc1Cl)N(C(C)=O)CCO2	none
CCOC(=O)c1ccc(NC(=O)NNC(=O)c2cc3c(s2)CCCCC3)cc1	none
Cc1cnc(Nc2ccc3ncccc3c2)nc1Nc1ccc2c(c1)OCO2	TEAD-YAP block 44.3
O=C(O)CCn1c(SCC(=O)Nc2nccs2)nc2ccsc2c1=O	none
COc1ccc(N2CCN(C(=O)c3ccc(CS(=O)c4ccccc4)o3)CC2)cc1 (centres undefined)	TEAD-YAP block 46
O=C(NC1CC1)C1CCN(C(=O)Nc2ccccc2)CC1	none
CN1CCN(C(=O)c2ccc(-c3nc4ccc(C(=O)NCc5ccccc5)cc4s3)cc2)CC1	none
Cc1cnc(-c2ccccc2)nc1N	none
C=CCNC(=O)c1c(-c2ccccc2)nc2cc(C)ccn12	FBW7 activator 1.9
CCc1c(C(=O)c2ccc(C)cc2)n2c(C)csc2[n+]1-c1ccccc1	TEAD-YAP block 40
O=c1[nH]c(N/N=C/c2ccccc2O)nnc1Cc1ccccc1	TEAD-YAP block 60, MITF primary 101
COc1ccc(-c2nc(N)c3ncn(-c4ccccc4)c3n2)cc1	none
CCOc1ccc(/C=C/C(=O)Nc2ccccc2)cc1	TEAD-YAP block 51
CCOC(=O)c1cnc2c(OC)cccc2c1NCCOC	TEAD-YAP block 42
Cc1ccccc1-n1c(=S)sc2c(=O)n(-c3ccccc3)c(SCC(=O)c3ccc(O)c(O)c3)nc21	none
c1nc2nc(Nc3ccc(N4CCOCC4)cc3)nc(Nc3ccc4c(c3)OCO4)c2[nH]1	TEAD-YAP block 45.2
COc1ccc(C2CC(=O)Nc3cc4c(cc32)OCO4)cc1O (centres undefined)	none
O=C(N/N=C\c1cccc([N+](=O)[O-])c1O)c1cnccn1	MITF primary 76.7
CC(C)(C)OC(=O)Nc1ccc(SCC(=O)O)cc1	TEAD-YAP block 83
Cc1ccccc1C1C(C#N)=C(N)N(N(C)C)C2=C1C(=O)CC(c1ccccc1)C2 (centres undefined)	TEAD-YAP block 63.5
CN1CCN(c2cc(-c3ccc(F)cc3)nc(-c3ccncc3)n2)CC1	none
Cc1cccc(/C=C2\SC(=S)N(CCC(=O)O)C2=O)c1	TEAD-YAP block 34
CCN(C(=O)CCS(=O)(=O)c1ccc2c(c1)OCC(=O)N2)c1ccccc1	none
CN1C(=O)C(=Cc2ccc3c(c2)n(C)c(=O)n3C)C(=O)N(C)C1=S	none

Bioassay records (PubChem)
